KKLEB cytotox: counter-screen for CF NF-kB inhibitors: cytotoxicity; KKLEB CF airway cells viability, ATPlite luminescence, overnight; hits give low values; cells stimulated with P. aeruginosa culture filtrate; actives 0.36% (n = 360,000); activity change (cytotoxicity), % at 5 µM;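 active = corrected activity change at or below -50% at 5 µM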
TROY NFkB inh: TROY signaling inhibition; inhibition, % at 10 µM; Q293 LMP1-TROYcd NF-kB luciferase reporter, 4 h; actives 0.98% (n = 360,000);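 active = compounds whose plate-normalised and pattern-corrected inhibition of the luciferase reporter signal at the single screening dose is 50% or more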
Peg3 prom inh: Peg3 promoter activity inhibition. HeLa PEG-Prom luciferase reporter, luminescence, overnight. inhibition, % at 20 µM. actives 1.7% (n = 360,000);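 active = inhibition of at least 50% at 20 µM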
TWEAK-Fn14 inh: inhibitors of TWEAK-Fn14 interaction signaling | inhibition, % at 10 µM | actives 2% (n = 360,000) | TWEAK-stimulated Fn14 reporter cells, luciferase luminescence, 8 h; in the data active = inhibition above about 50%
HIF-2a inh: HIF-2a inhibition | 786-0 RCC cells HIF-2a reporter, luciferase luminescence, overnight | inhibition, % at 18.8 µM | actives 0.72% (n = 360,000) | AID 624352;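 active = inhibition of the luminescence signal of 40% or more relative to plate controls, in a single-dose primary screen at 18.75 µM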
CF NFkB block: inhibitors of cystic fibrosis induced NF-kB; actives 0.86% (n = 360,000); inhibition, % at 5 µM; KKLEB NF-kB-GFP reporter, PAF-induced, GFP fluorescence overnight; AID 588850;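 active = at least 50% inhibition at 5 µM, scaled per plate between neutral and stimulator controls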;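 also: PAF is a Pseudomonas aeruginosa culture filtrate used as stimulus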
Mdm2 MdmX conf: Mdm2/MdmX (human) interaction inhibition, confirmed. actives 99% (n = 740). inhibition, % at 8 µM. shares compounds with HIF-2a inh. SaOS-2 split-luciferase Mdm2/MdmX complementation, luminescence;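 active = mean inhibition of the luminescence signal across two replicates at or above 26 percent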
Target sequence (O15151 whole entry, looked up): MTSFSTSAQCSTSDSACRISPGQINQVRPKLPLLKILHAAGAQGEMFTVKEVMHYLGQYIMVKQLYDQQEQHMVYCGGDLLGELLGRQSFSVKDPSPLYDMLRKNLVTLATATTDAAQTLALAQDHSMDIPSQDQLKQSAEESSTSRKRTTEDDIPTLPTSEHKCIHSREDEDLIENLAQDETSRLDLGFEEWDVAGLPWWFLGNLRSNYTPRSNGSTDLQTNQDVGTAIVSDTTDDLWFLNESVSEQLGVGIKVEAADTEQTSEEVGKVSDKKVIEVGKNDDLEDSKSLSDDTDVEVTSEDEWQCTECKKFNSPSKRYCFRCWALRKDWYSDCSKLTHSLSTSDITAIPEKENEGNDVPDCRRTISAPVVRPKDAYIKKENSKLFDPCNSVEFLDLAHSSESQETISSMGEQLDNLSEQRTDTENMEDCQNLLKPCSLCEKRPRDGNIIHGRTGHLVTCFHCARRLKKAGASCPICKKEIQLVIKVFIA
Target sequence (Q00987 whole entry, looked up): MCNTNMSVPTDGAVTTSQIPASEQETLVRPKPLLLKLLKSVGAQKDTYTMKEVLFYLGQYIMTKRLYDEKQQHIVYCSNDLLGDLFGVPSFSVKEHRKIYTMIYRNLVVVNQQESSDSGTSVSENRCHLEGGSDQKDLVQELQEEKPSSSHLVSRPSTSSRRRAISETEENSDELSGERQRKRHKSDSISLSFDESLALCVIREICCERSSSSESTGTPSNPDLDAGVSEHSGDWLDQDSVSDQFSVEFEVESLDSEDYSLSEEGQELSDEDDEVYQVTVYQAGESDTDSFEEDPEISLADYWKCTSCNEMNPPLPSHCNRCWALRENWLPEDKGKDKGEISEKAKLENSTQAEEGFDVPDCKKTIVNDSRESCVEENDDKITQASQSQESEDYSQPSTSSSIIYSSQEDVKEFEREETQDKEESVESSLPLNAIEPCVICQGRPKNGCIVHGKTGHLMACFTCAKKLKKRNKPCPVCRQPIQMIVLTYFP
HIF-2a conf: confirmation of HIF-2a inhibitors; shares compounds with HIF-2a inh; 786-0 RCC cells, HIF-2a luciferase reporter luminescence, overnight; inhibition, % at 18.8 µM; actives 56% (n = 1,800); AID 651580;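 active = mean inhibition across four replicates of at least 40 percent at the single tested concentration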
HIF-1a cs: counter-screen for HIF-2a inhibitors: HIF-1a inhibition in MiaPaCa-2 cells. MiaPaCa-2 HIF-1a luciferase reporter, desferoxamine, overnight. shares compounds with HIF-2a inh. actives 72% (n = 1,800). inhibition, % at 18.8 µM;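 active = mean inhibition of the reporter signal across four replicates at the single tested dose of 50% or more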
A number is an active result; i = inactive; nt = no result shown. Hits are enriched below; roughly 3.9% of the tested compounds scored in any of these assays.

SMILES	KKLEB cytotox	TROY NFkB inh	Peg3 prom inh	TWEAK-Fn14 inh	HIF-2a inh	CF NFkB block	HIF-2a conf	HIF-1a cs	others
Cc1ccc(Cn2nc(C)cc2C(=O)Nc2ccc(Cl)cc2)cc1	i	i	i	i	i	i	nt	nt
O=C(O)c1cccc2c1C(=O)c1ccc(N3CCCC3)cc1S2(=O)=O	i	i	i	i	i	i	nt	nt
O=C(c1ccccc1)c1nn(-c2ccc(Cl)cc2)c(=O)cc1C(F)(F)F	i	i	79	74	46	i	i	107	Mdm2 MdmX conf=103
CC(C)c1nnc(NC(=O)CCS(=O)(=O)Cc2ccccc2)s1	i	i	i	i	i	i	nt	nt
Cc1ccccc1/C=C/C(=O)c1ccc([N+](=O)[O-])o1	nt	nt	nt	nt	nt	nt	nt	nt	Mdm2 MdmX conf=100
Cc1cnc(C)c(N2CCN(Cc3nc(-c4ccc(C)o4)oc3C)CC2)n1	i	i	i	i	i	i	nt	nt
Cc1ccc(-n2nnc3c(=O)oc4ccccc4c32)cc1	i	i	i	i	52	i	i	i
CS(=O)(=O)c1ccc(Cl)c(NC(=O)c2cccc(-n3cnnn3)c2)c1	i	i	i	i	50.9	i	i	i
CCNCC(O)COCC(O)CNCC (stereo unspecified)	i	i	i	i	i	i	nt	nt
CC12C=CC3(O1)C(C(=O)N1CCCOC13)C2C(=O)O (stereo unspecified)	i	i	i	i	i	i	nt	nt
COc1ccc(CN(C)C(=O)c2[nH]c(C)c(C(C)=O)c2C)cc1F	i	i	i	i	i	i	nt	nt
Oc1ccc(C[C@H]2CN([C@@H](Cc3ccccc3)CN3CCCC3CN3C(=S)NC[C@@H]3Cc3ccccc3)C(=S)N2CC2CCCCC2)cc1 (stereo partly specified)	nt	i	nt	i	i	nt	nt	nt
CN(CC(=O)Nc1c(Cl)cccc1Cl)C(=O)c1cc(-c2cccs2)nn1-c1ccccc1	i	i	i	i	i	i	nt	nt
O=C(CCN1C(=O)/C(=C/c2ccccc2)SC1=S)N1CCCCCC1	i	i	105	i	67	i	nt	nt	Mdm2 MdmX conf=102
COc1ccc(C2NCCC3(O)CCCCC23)c(OC)c1OC (stereo unspecified)	i	i	i	i	i	i	nt	nt
O=C1c2ccccc2-c2onc3ccc(NCc4ccco4)c1c23	i	i	i	i	i	i	nt	nt
O=C(COC(=O)c1ccccc1)NC12CC3CC(CC(C3)C1)C2	i	i	i	i	i	i	nt	nt
CCCCn1c(=O)[nH]c(=O)c2c1nc(Cn1ncc(Cl)c(Cl)c1=O)n2CCC	-81	71	104	94	96	103	71	97	Mdm2 MdmX conf=103
CCCCOc1ccc(C(=O)C(CN2CCOCC2)c2ccccc2)cc1 (stereo unspecified)	i	i	96.5	i	86.9	i	i	104.8
O=C(Nc1ccc(S(=O)(=O)N2CCCC2)cc1)c1ccc([N+](=O)[O-])o1	i	i	97	i	77	83	50	94
NC(Cc1ccccc1)c1csc(NC(=O)c2cccc(OC(F)(F)F)c2)n1 (stereo unspecified)	i	i	99	i	65	i	i	106
CC1(C)CC(=O)C(C=NCC2CCN(C(=S)Nc3ccccc3)CC2)=C(O)C1	i	i	i	i	i	i	nt	nt
C1=CC2=NC34CCCCC3CC3=C(CCCC3)N4C2=CC1=NC1CCCCC1 (stereo unspecified)	i	i	i	i	i	i	nt	nt	Mdm2 MdmX conf=52
Cn1c2c(c(=O)n(C)c1=O)C(C(F)(F)F)(C(F)(F)F)N=C(c1ccc(Cl)cc1)N2	i	57.1	i	62.1	i	66.8	nt	nt	Mdm2 MdmX conf=97.0
CCN(C(=O)CSc1nnc(-c2ccco2)n1C)c1c(N)n(Cc2ccccc2)c(=O)[nH]c1=O	i	i	i	i	i	i	nt	nt

Source: PubChem BioAssay (Sanford-Burnham Center for Chemical Genomics)
